# Bioassay records from PubChem.
# Most compounds without a hit are left out; they make up all but 1.9% or so of the library.
# LDHA block = inhibitors of human lactate dehydrogenase A; P00338; purified LDHA, NADH/diaphorase-resazurin fluorescence; hits give low values; activity change, % (values are at about 110 or 230 µM); 480,000 tested, 0.15% active; AID 1347041; in the data active = activity change below about -30%; inconclusive = mostly about -25% to -30%;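 also: plate controls were DMSO wells for no effect and wells without enzyme for full effect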
#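 LDH5 2 nM; NADH 0.06 mM, pyruvate 0.2 mM; 200 mM Tris pH 7.4, EDTA, Tween-20; 5 min RT. Detection: diaphorase 0.133 mg/mL + resazurin 37 µM, fluorescence ex540/em590 at 0 and 20 min; normalized to enzyme-free and DMSO wells.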
# TDP43 rescue = TDP-43 toxicity inhibition in yeast; TDP-43 expressing yeast growth rescue, BacTiter-Glo, 24 h; AID 652104; 410,000 tested, 1.8% active; Potency, µM (titrated, usually from 46.1 µM), for the others: at the top dose growth rescue (activation), actives largely listed as activators; also: potency is read from the fitted curve at half-maximal effect; % of control where 0% means no effect; nearly all actives have a fitted effect of over 50% in size
#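 Yeast cells expressing TDP-43 under galactose induction are exposed to compounds for 24 hr at 30 deg C. BacTiter-Glo luminescence measures growth, so protective compounds score as activators.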
# PTHR1 agonist = agonists of human PTHR1 parathyroid hormone receptor; Q03431; HEK293 GP2 PTHR1 cells, GloSensor cAMP luminescence, 1 h; Potency, µM (top dose mostly 115 µM), for the others: top-dose activation, actives largely listed as activators; 410,000 tested, 0.075% active; AID 743266; also: potency is read from the fitted curve at half-maximal effect; nearly all actives have a fitted effect of over 55% in size
# Target sequence (Q03431 whole entry, looked up): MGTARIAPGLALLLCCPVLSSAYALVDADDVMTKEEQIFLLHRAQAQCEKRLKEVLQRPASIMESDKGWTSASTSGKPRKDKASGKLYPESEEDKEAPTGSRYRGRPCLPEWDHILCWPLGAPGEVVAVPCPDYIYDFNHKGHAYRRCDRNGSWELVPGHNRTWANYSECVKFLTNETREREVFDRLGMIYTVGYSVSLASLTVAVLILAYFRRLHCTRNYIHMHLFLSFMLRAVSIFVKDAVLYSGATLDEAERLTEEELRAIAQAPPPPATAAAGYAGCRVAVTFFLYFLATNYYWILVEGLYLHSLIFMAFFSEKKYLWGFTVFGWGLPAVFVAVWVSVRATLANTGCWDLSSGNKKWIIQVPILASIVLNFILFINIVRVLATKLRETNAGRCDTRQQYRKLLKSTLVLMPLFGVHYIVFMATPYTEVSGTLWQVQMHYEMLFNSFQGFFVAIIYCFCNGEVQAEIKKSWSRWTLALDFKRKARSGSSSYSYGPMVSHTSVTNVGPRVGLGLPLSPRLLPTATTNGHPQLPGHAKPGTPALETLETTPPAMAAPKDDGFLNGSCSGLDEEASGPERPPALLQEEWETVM
#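 HEK-293-derived GP2 cells expressing PTHR1 and a GloSensor cAMP reporter, 3,000/well, plated overnight, given luciferin plus IBMX (each 0.5 mM as added) for 1 h at 37 °C, then compound for 1 h at 37 °C. Luminescence was read after 15 min at room temperature.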
# aSyn rescue = inhibitors of alpha-synuclein toxicity in yeast; 370,000 tested, 0.14% active; Yeast expressing alpha-synuclein, growth rescue, BacTiter-Glo, 24 h; Potency, µM (series often up to 46.1 µM), without a hit: top-dose growth rescue (activation), most hits filed as activators; AID 652106; also: potency is read from the fitted curve at half-maximal effect; % of control where 0% means no effect; nearly all actives have a fitted effect of over 65% in size
#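 Galactose-induced alpha-syn yeast (OD600=0.02, raffinose-pregrown) + pinned cpd, 24 hr, 30 deg C; growth by BacTiter-Glo luminescence. Growth restoration scores as activation.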
# Abeta rescue = A-beta toxicity reversal in yeast; yeast expressing A-beta42, growth rescue, OD600, 48 h; response scale: 0% DMSO, 100% iron-clioquinol control; Potency, µM (highest dose often 46.1 µM), actives largely listed as activators; 410,000 tested, 0.063% active; AID 1347071; also: potency is read from the fitted curve at half-maximal effect; nearly all actives have a fitted effect of over 55% in size
#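 Yeast A-beta toxicity model in growth medium with pinned compounds, 48 h at 30 C; growth read as absorbance at 600 nm. Normalized to FeCl3/clioquinol equimolar mix (positive) and DMSO (negative).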
# FUS suppressor = FUS proteinopathy suppression in yeast; S. cerevisiae FUS-expressing, growth rescue, OD600, 24 h; Potency, µM (doses to about 76.6 µM), usual class: activators; 390,000 tested, 0.24% active;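 also: potency is read from the fitted curve at half-maximal effect; plate controls were DMSO vehicle for no effect and reference control for full effect; nearly all actives have a fitted effect of over 55% in size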
#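 FUS-expressing yeast, raffinose-pregrown, induced in 2% galactose minimal medium at OD 0.005; compounds in a dilution series, 24hr at 30C. Growth restoration read as absorbance at 600 nm. CP55940 positive control, DMSO negative.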
# An asterisk follows results filed as active; i = inactive; ? = inconclusive; / = no result given; [ ] = dose if it differs, or a comment. Unless noted, calls follow the shape of the dose curve; as a rule, active = well fitted curve in the direction sought with a large enough effect; inconclusive = small, poorly fitted or top-dose-only effect, or another doubt; inactive = no such curve, though single readings can be large; an effect the other way counts as inactive or inconclusive.
SMILES,LDHA block,TDP43 rescue,PTHR1 agonist,aSyn rescue,Abeta rescue,FUS suppressor
CC(=O)Nc1ccc(NC(=O)CCCN(c2ccc(Cl)cc2)S(C)(=O)=O)cc1,9.4,/,/,/,/,/
CCCNC(=O)c1noc2c1CCc1cc(OC)ccc1-2,3.3,12.6µM*,-25.4%,0.3%,i,i
O=C(O/N=C(/c1ccccc1)c1ccncc1)c1cccc(F)c1,-11.8,14.1µM*,-12.5%,11.0%,i,i
C=CCNc1nc(C(=O)OCc2ccc(F)cc2)cs1,-0.5,/,/,/,/,/
Cc1sc2ncnc(N(C)C3CCCCC3)c2c1C,4.3,15.8µM*,-15.8%,5.0%,i,i
CCN1C(=O)[C@H]2[C@@H](c3ccc(-c4ccc5c(c4)OCO5)cc3)N[C@@](Cc3ccccc3)(C(=O)OC)[C@H]2C1=O,-7.2,-2.0%,13.5%,-1.9%,i,i
COCCn1c(/C=C/c2ccccc2)nc2ccccc21,1.6,0.0%,-1.0%,5.4%,i,i
Cc1cc(N)n2ncc(-c3ccc(F)cc3)c2n1,-7.7,18.9%,-31.1%,2.8%,i,i
O=c1c2sc(-c3ccccc3)cc2nc2n1CCCCC2,-1.7,11.2µM*,-28.3%,9.1%,i,i
COc1ccc(C(=O)N2c3ccccc3C=CC2C#N)cc1 (stereo not given),-6.6,18.4%,-21.5%,-4.2%,i,i
Cc1ccc(-c2nonc2NC(=O)c2ccco2)cc1,-1.8,25.1µM*,-15.6%,-11.6%,/,i
COc1cccc(CNc2nc3cc(-c4ccc(OC)cc4C)sc3c(=O)n2C)c1,-2.5,20µM*,-25.6%,17.3%,i,i
Fc1ccc(Nc2nnc(C(F)(F)F)s2)cc1,-0.4,12.6µM*,-28.0%,-6.9%,i,i
Cc1ccc(C)c(OCCC(=O)N2CCN(S(=O)(=O)c3cc(F)ccc3F)CC2)c1,0.6,17.8µM*,-15.6%,0.1%,i,i
O=C(CCCc1ccccc1)Nc1nccs1,1.2,11.2µM*,i,8.3%,i,i
O=C(Nc1cccc(NC(=O)c2cccnc2Cl)c1)c1ccco1,-3.0,-1.0%,-6.6%[57.5 µM],-7.9%,i,i
Cc1ccc(-n2ncc3c(NCc4ccccc4)ncnc32)cc1,-4.1,9.3%,i,-3.0%,i,i
O=Cc1ccc(OC(=O)/C=C/c2ccccc2)cc1,-5.8,17.8µM*,-1.0%,25.2%,i,i
CCCNC(=O)c1ccc2c(c1)N=C(C)c1c(C)ccc(C)c1S2,-13.5,?,i,20.8%,i,i
Cc1c(C(=S)Nc2ccccc2)cnn1-c1ccccc1,-7.3,15.8µM*,-0.8%,6.5%,i,/
Fc1ccccc1CSc1nc2ccccc2[nH]1,-11.4,13.3%,-17.5%,-15.3%,i,i
COc1ccc2c(c1)CCc1c(C(=O)NCC(C)C)noc1-2,-11.9,18.9%,-31.9%,1.7%,i,i
Cc1nc(CSc2nnc(Nc3cccc(C)c3C)s2)cs1,-2.6,7.94µM*,i,27.6%,i,/
CCC(=O)Nc1cc(C)ccc1NC(=O)c1cccs1,-31.2*,/,/,/,/,/
CCc1ccc(S(=O)(=O)N(C)C(C)c2nc3ccccc3s2)cc1 (stereo not given),10.6,/,/,/,/,/
Cc1ccc(S(=O)(=O)c2c(N)n(Cc3ccco3)c3nc4ccccc4nc23)cc1C,-5.1,0.4%,-8.3%[57.5 µM],6.0%,i,25.1µM*
CCOc1ccccc1OCCCC(=O)N1CCN(S(=O)(=O)c2ccc(Cl)cc2)CC1,-2.1,14.4%,-21.8%,1.1%,i,i
O=C(O/N=C(\c1ccccc1)c1ccncc1)c1ccccc1F,-4.6,?,i,?,i,i
COc1cc(C)c(C)cc1S(=O)(=O)Nc1ccc2c(c1)N(C(=O)c1cccnc1)CC2,-10.4,/,/,/,/,/
